Measurements taken from the supplement of paper PMC6089552.
± gives the standard deviation of the averaged measurements. The campaign covered roughly 3,200 compounds. About 300 (9.4%) showed activity. The sample holds actives, similar compounds and a random draw of the others, so the mix is not that of the screen.

Tested on: A673/TR/shEF
Assay: cell viability (LOESS-normalised, relative to median of negative controls) (log2 ratio); higher = more viable cells (less compound effect), active = hit call of the paper (over 3 MAD below the median)
Conditions: treatment time: 72 h
Procedure, shortened: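 A673/TR/shEF Ewing sarcoma cells (1,500 per well, 384-well plates) were grown with or without doxycycline to induce EWS-FLI1 shRNA knockdown, starting 24 h before compounds. Library compounds at two or more concentrations, with DMSO controls, were added for three days. Cell viability was read by CellTiter-Glo luminescence on an Envision reader, then LOESS-corrected per plate, divided by the median of negative controls and log2-transformed. Hits were wells at least three median absolute deviations from the median of all screened wells.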

[1] = 0.25 µM, library screen: screen1, EWS-FLI1 expression: high (no doxycycline)
[2] = 0.25 µM, library screen: screen1, EWS-FLI1 expression: low (doxycycline-induced shRNA knockdown)
[3] = 2.5 µM, library screen: screen1, EWS-FLI1 expression: high (no doxycycline)
[4] = 2.5 µM, library screen: screen1, EWS-FLI1 expression: low (doxycycline-induced shRNA knockdown)
[5] = 0.25 µM, library screen: screen2, EWS-FLI1 expression: high (no doxycycline)
[6] = 0.25 µM, library screen: screen2, EWS-FLI1 expression: low (doxycycline-induced shRNA knockdown)
[7] = 2.5 µM, library screen: screen2, EWS-FLI1 expression: high (no doxycycline)
[8] = 2.5 µM, library screen: screen2, EWS-FLI1 expression: low (doxycycline-induced shRNA knockdown)
[9] = 0.103 µM, library screen: screen3, EWS-FLI1 expression: high (no doxycycline)
[10] = 0.103 µM, library screen: screen3, EWS-FLI1 expression: low (doxycycline-induced shRNA knockdown)
[11] = 0.308 µM, library screen: screen3, EWS-FLI1 expression: high (no doxycycline)
[12] = 0.308 µM, library screen: screen3, EWS-FLI1 expression: low (doxycycline-induced shRNA knockdown)
[13] = 0.926 µM, library screen: screen3, EWS-FLI1 expression: high (no doxycycline)
[14] = 0.926 µM, library screen: screen3, EWS-FLI1 expression: low (doxycycline-induced shRNA knockdown)
[15] = 2.8 µM, library screen: screen3, EWS-FLI1 expression: high (no doxycycline)
[16] = 2.8 µM, library screen: screen3, EWS-FLI1 expression: low (doxycycline-induced shRNA knockdown)
[17] = 8.3 µM, library screen: screen3, EWS-FLI1 expression: high (no doxycycline)
[18] = 8.3 µM, library screen: screen3, EWS-FLI1 expression: low (doxycycline-induced shRNA knockdown)
[19] = 25 µM, library screen: screen3, EWS-FLI1 expression: high (no doxycycline)
[20] = 25 µM, library screen: screen3, EWS-FLI1 expression: low (doxycycline-induced shRNA knockdown)

Measured: cell viability (log2)

COc1cc(O)c2c(=O)cc(-c3ccc(OC)c(-c4c(O)cc(O)c5c(=O)cc(-c6ccc(O)cc6)oc45)c3)oc2c1
inactive: [1] 0.0329 | [2] 0.0664 | [3] 0.144 | [4] -0.0351

CC(=O)OCC(=O)[C@@]1(O)CC[C@H]2[C@@H]3CC[C@@H]4C[C@H](OC(C)=O)CC[C@]4(C)[C@H]3C(=O)C[C@@]21C
inactive: [1] 0.118 | [2] 0.0343 | [3] 0.0611 | [4] -0.0696

NC(CCC(=O)NCS(=O)(=O)O)C(=O)O (configuration not stated)
inactive: [5] 0.192 | [6] 0.0399 | [7] 0.0879 | [8] 0.0533

N/C(=N/c1nc2ccccc2o1)NC(=O)c1cccc(Br)c1
inactive: [1] 0.0693 | [2] -0.0125 | [3] 0.162 | [4] -0.0831

CN(Cc1ccccc1)C(=O)C=Cc1ccc([N+](=O)[O-])cc1
inactive: [1] 0.0837 | [2] 0.078 | [3] 0.013 | [4] 0.137

COc1ccc(OC)c(C2NC(=S)NC(C)=C2C(=O)Nc2ccccc2Cl)c1 (configuration not stated)
inactive: [1] 0.0287 | [2] 0.0702 | [3] 0.112 | [4] 0.148

COc1cccc2c1C(=O)c1c(O)c3c(c(O)c1C2=O)C[C@@](O)(C(C)=O)C[C@@H]3O[C@H]1C[C@H](N)[C@H](O)[C@H](C)O1
active: [9] -0.695 | [5] -1.6 | [6] -0.269 | [11] -1.27 | [12] -0.403 | [13] -2.5 | [14] -0.592 | [7] -2.54 | [8] -0.371 | [15] -3.11 | [16] -1.48 | [17] -4.09 | [18] -3.66 | [19] -4.26 | [20] -4.25
-0.133 ± 0.18: [10]

COc1cccc2c1C(=O)c1c(O)c3c(c(O)c1C2=O)C[C@@](O)(C(=O)CO)C[C@@H]3O[C@H]1C[C@H](N)[C@H](O)[C@H](C)O1
inactive: [9] -0.177 | [10] -0.0878
active: [11] -0.86 | [12] -0.36 | [13] -1.59 | [14] -0.403 | [15] -2.62 | [16] -1.5 | [17] -4.26 | [18] -4.27 | [19] -4.05 | [20] -4.25

COc1cccc2c1C(=O)c1c(O)c3c(c(O)c1C2=O)C[C@@](O)(C(=O)CO)C[C@@H]3O[C@H]1C[C@H](N)[C@@H](O)[C@H](C)O1
active: [9] -0.347 | [10] -0.195 | [11] -1.12 | [12] -0.399 | [13] -1.58 | [14] -0.41 | [15] -3.26 | [16] -1.19 | [17] -4.26 | [18] -4.27 | [19] -4.26 | [20] -4.25

CC(=O)[C@]1(O)Cc2c(O)c3c(c(O)c2[C@@H](O[C@H]2C[C@H](N)[C@H](O)[C@H](C)O2)C1)C(=O)c1ccccc1C3=O
active: [5] -2.37 | [6] -0.307 | [7] -3.12 | [8] -0.984

Cc1cccc(-n2ncc3c(N4CCCC4)ncnc32)c1
inactive: [1] 0.069 | [2] 0.0339 | [3] 0.118 | [4] 0.0767

COc1cc(-c2oc3c(OC)c(O)cc(O)c3c(=O)c2O)ccc1O
inactive: [1] 0.0554 | [2] 0.0375 | [3] 0.0118 | [4] 0.0806

COc1ccc(OC)c(CN2CCN(Cc3c[nH]c4ccccc34)CC2)c1
inactive: [1] 0.113 | [2] 0.0685 | [3] 0.072 | [4] 0.0923

C[C@@H](O)[C@H]1C(=O)N2C(C(=O)[O-])=C(SC3Cn4cnc[n+]4C3)[C@H](C)[C@H]12 (some centres not stated)
inactive: [9] 0.0935 | [10] 0.0362 | [11] 0.108 | [12] 0.0849 | [13] 0.0657 | [14] 0.0643 | [15] 0.107 | [16] 0.0482 | [17] 0.0477 | [18] 0.0712 | [19] 0.131 | [20] 0.0731

CN=c1nc(C2C=CC=CC2)n(C2C=CC=CC2)s1 (configuration not stated)
inactive: [5] 0.18 | [6] 0.0729 | [7] 0.119 | [8] 0.0881

C/C(=C\CO)CCC[C@H](C)CCC[C@H](C)CCCC(C)C
inactive: [1] 0.0657 | [2] 0.0273 | [3] 0.135 | [4] -0.104

CCCCC[C@@H](CC(=O)O)C(=O)O
inactive: [1] 0.0401 | [2] 0.147 | [3] 0.16 | [4] 0.126

CO[C@H]1C=CC2CCN3CCC4=C(CC(=O)OC4)[C@]23C1 (some centres not stated)
inactive: [5] 0.124 | [6] 0.124 | [7] 0.0895 | [8] 0.152

CC1(C)OC(=O)C=C[C@@]2(C)C1C[C@@H](O)[C@]1(C)C2CC[C@@]2(C)[C@H](c3ccoc3)OC(=O)C3OC321 (some centres not stated)
inactive: [1] 0.0796 | [2] 0.0686 | [3] 0.159 | [4] 0.0743
